Out of some 65,000 compounds screened, about 370 (0.57%) were called active. This is one part of a sample in which actives are shown more often than they occur.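 The calls were made as follows: active = activation above the screen-wide mean activation plus 3 SD (cut at about 19% in these data); inactive = the rest.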
biological target: 5-hydroxytryptamine receptor 1A (Homo sapiens) (UniProt P08908); test: human 5-HT1a receptor agonists, primary screen, cell-based, CHO, Ga15 NFAT-bla reporter (AID 567); settings: CHO 5-HT1a Ga15 NFAT-bla reporter, FRET ratio; at 10 µM; hits give high values; 0% basal, 100% maximal reference agonist;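 also: 0% = DMSO wells and 100% = 5-CT at EC100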
Sequence (P08908 whole entry, looked up): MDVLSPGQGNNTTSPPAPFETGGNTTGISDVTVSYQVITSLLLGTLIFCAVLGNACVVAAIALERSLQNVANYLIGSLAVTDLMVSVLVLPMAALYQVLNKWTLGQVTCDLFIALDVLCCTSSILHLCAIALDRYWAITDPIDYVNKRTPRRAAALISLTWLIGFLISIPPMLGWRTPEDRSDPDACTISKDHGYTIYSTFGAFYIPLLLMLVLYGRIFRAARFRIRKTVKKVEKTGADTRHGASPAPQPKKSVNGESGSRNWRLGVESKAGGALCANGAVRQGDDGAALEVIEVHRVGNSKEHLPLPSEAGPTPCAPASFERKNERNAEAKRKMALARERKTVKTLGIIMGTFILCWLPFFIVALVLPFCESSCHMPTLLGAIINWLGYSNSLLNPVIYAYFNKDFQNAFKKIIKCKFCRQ

Row | SMILES | activation
1 | CNC(=O)c1nnn(-c2ccccc2)c1C(=O)NC | -1.73% (inactive)
2 | O=C(NCc1ccco1)c1ccc(CS(=O)(=O)Cc2ccc(F)cc2)o1 | -3.1% (inactive)
3 | O=C(NC1CC2CCCC(C1)N2C(=O)N1CCCCC1)C1CCCCC1 (configuration not stated) | 2.68% (inactive)
4 | CC1CCCN(c2ccc(C(=O)NCCc3ccccc3)cn2)C1 (configuration not stated) | -0.9% (inactive)
5 | CC(C)CCNC(=O)C1CCCN(S(=O)(=O)c2ccc(F)cc2)C1 (configuration not stated) | 0.42% (inactive)
6 | c1cc(-c2nn[nH]n2)ccc1CN1CCCCC1 | -2.19% (inactive)
7 | O=C(c1ccc2c(c1)OCCO2)C1CCN(S(=O)(=O)c2cccc(F)c2)CC1 | -3.42% (inactive)
8 | COc1ccc(CC(NC(C)=O)C(=O)NC2CCN(C(=O)Nc3ccc(C#N)cc3)CC2)cc1OC (configuration not stated) | 0.53% (inactive)
9 | CC(C)Cn1c(N)c(C(=O)NCc2cccs2)c2nc3ccccc3nc21 | 77.6% (active)
10 | Cn1c(=O)c2c(ncn2CC(=O)N2CCN(c3ccccc3)CC2)n(C)c1=O | -0.49% (inactive)
11 | CC(C)(C)OC(=O)c1c(N)n(CCCN2CCCC2=O)c2nc3ccccc3nc12 | 4.61% (inactive)
12 | CN(C)/C=C1/Nc2ccccc2C1=O | -1.11% (inactive)
13 | COc1ccc(O)c(C=Nc2cc(C)on2)c1 | -4.57% (inactive)
14 | Cc1[nH]c2ccc(S(N)(=O)=O)cc2c1C | -0.45% (inactive)
15 | CCOC(=O)CN(C(=O)CN1CCOCC1)c1ccc(Br)cc1 | -0.22% (inactive)
16 | CCCCOc1ccc(Cl)cc1CSc1nncn1N | -1.4% (inactive)
17 | CC(=O)c1cccc(S(=O)(=O)N2CCC(n3nnc4cc(F)ccc43)CC2)c1 | 1.45% (inactive)
18 | Cc1c(NC(=O)C(C)OC(=O)c2cc3c4ccccc4n(C)c3s2)c(=O)n(-c2ccccc2)n1C (configuration not stated) | 1.13% (inactive)
19 | CCn1c(SCC(=O)Nc2ccc3c(c2)OCCO3)nc2c(c1=O)SC(C)C2 (configuration not stated) | 1.05% (inactive)
20 | CCOC(=O)NC(C(F)(F)F)(C(F)(F)F)P(=O)(c1ccccc1)c1ccccc1 | -0.98% (inactive)
21 | COC(=O)c1ccc2c(=O)n(CC3CCCO3)c(=S)[nH]c2c1 (configuration not stated) | 66.3% (active)
22 | CC1CCCC(C)N1CCCNC(=O)c1cc2c(=O)n(C)c3ccccc3c2n1C (configuration not stated) | -1.82% (inactive)
23 | O=C1Nc2c(Br)cc(Br)cc2C1(O)N1CCOCC1 (configuration not stated) | 0.9% (inactive)
24 | O=C(C1=C(O)C(=O)N(c2ncccn2)C1c1cccs1)c1ccco1 (configuration not stated) | -1.27% (inactive)
25 | COc1ccc2c(c1OC)C(=O)OC2c1c(O)nc(SC)n(-c2ccccc2)c1=O (configuration not stated) | 1.4% (inactive)
26 | CCOC(=O)c1c(C)[nH]c(C(=O)NCc2ccccc2OC)c1C | -0.94% (inactive)
27 | C=CCNc1nnc(SCC(=O)N2CCCCC2)c2ccccc12 | 0.32% (inactive)

— PubChem BioAssay AID567 (The Scripps Research Institute Molecular Screening Center, 2006)
